This is a sample that favours compounds with a hit; in the whole collection about 4.1% have one here.
FBA Mtb inh = Mtb FBA enzyme inhibitors, primary screen, biochemical, fluorescence, strain H37Rv; Fructose-bisphosphate aldolase (Mycobacterium tuberculosis (strain ATCC 25618 / H37Rv)), …; inhibition, % at 1 µM; hit rate 2.3% among 360,000; purified M. tuberculosis FBA, fluorescence read-out; in the data active means inhibition above about 27%
BH1578 lux ind = inducers of Vibrio cholerae quorum light production without autoinducers, primary screen, BH1578 luxS cqsA deficient, single point; V. cholerae BH1578 lux reporter, luminescence, 6 h; activation, % at 18.7 µM; hit rate 0.16% among 350,000; AID 588436, 2011; in the data active means activation mostly above about 9.7%, no sharp cut-off
GDH-TPI inh = GDH-TPI coupling enzyme inhibitors, primary screen, artefact control for M. tuberculosis FBA inhibitor project, biochemical, absorbance, full deck. inhibition, % at 4.8 µM. AID 588335, 2011. GDH-TPI coupled enzyme counterscreen, NADH absorbance. hit rate 1.2% among 360,000; in the data active means inhibition above about 30%
Mtb UGM inh = M. tuberculosis UGM enzyme inhibitors, primary screen, biochemical, fluorescence polarization, single point; UDP-galactopyranose mutase (Mycobacterium tuberculosis (strain ATCC 25618 / H37Rv)), …; purified UGM, fluorescence polarization probe displacement; inhibition, % at 10 µM; hit rate 0.06% among 320,000; AID 504406, 2011; in the data active means inhibition above about 10%, passing the limit was not always enough
Rv3671c protease = Rv3671c serine protease inhibitors, primary screen, biochemical, fluorescence polarization, M. tuberculosis H37Rv. inhibition, % at 5.96 µM. hit rate 0.048% among 320,000; in the data active means inhibition above about 38%;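 further: extracellular domain of Rv3671c used as enzyme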
Target sequence (P9WHR9 whole entry, looked up, the tested form may be a part): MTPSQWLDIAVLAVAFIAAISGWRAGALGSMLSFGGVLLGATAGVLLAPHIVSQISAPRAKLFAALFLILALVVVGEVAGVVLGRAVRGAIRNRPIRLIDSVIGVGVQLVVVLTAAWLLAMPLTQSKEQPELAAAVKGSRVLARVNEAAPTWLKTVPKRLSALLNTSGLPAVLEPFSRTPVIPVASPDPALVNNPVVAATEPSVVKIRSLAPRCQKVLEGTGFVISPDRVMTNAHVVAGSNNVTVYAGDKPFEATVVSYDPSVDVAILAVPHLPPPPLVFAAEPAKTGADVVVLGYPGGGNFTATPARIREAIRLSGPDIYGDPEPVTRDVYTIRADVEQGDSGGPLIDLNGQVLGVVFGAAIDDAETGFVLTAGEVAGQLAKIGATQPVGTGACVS
RecA splice inh = Mtb RecA intein splicing inhibitors, primary screen, biochemical, fluorescence, HTS; Protein RecA (Mycobacterium tuberculosis (strain ATCC 25618 / H37Rv)), P9WHJ3; cell-free RecA intein splicing; inhibition, % (no concentration beside the values); hit rate 0.75% among 290,000; in the data active means inhibition above about 30%
GFP chromo cs = counter-screen: blocks GFP chromophore formation, dose response, counter-screen, biochemical, fluorescence, homogeneous. cell-free GFP chromophore formation. hit rate 83% among 2,100. EC50, µM. shares compounds with RecA splice inh; call rule not given here
Numbers stand for hits; – = inactive; · = no result shown.

SMILES	FBA Mtb inh	BH1578 lux ind	GDH-TPI inh	Mtb UGM inh	Rv3671c protease	RecA splice inh	GFP chromo cs
Cc1ccc(-c2nc3cnccn3c2Nc2ccccc2)o1	–	·	–	–	–	–	·
Cc1ccc(CNC(=O)c2ccc3c(=O)n4c(-c5ccc(C)cc5)csc4nc3c2)cc1	–	–	–	–	–	–	·
CCOC(=O)/C(C#N)=C/c1c(N2CCN(C)CC2)nc2ccccn2c1=O	–	–	–	–	–	–	·
O=c1c2ccccc2oc2ccc(NCCCN3CCOCC3)cc12	–	–	–	–	–	–	·
Cc1ccc(OCc2cc(C(=O)N(C)CCc3nc4ccccc4[nH]3)no2)cc1C	–	–	–	·	·	–	·
CCCc1[nH]nc2c1C(CCC)C(C#N)=C(N)O2 (configuration not stated)	–	–	–	–	–	63.9	34.8
O=C(Oc1ccc(Br)cc1)C1CC(=O)N(c2ccc(F)cc2)C1 (configuration not stated)	–	–	–	–	–	37.0	35
O=C1C(=O)c2ccccc2C([O-])=C1[n+]1ccccc1	–	–	–	–	–	84.4	6.86
Cc1ccc(OC(=O)c2ccc([N+](=O)[O-])cc2Cl)cn1	–	–	–	–	–	31.5	33.3
CCOc1ccc(/C=C2\SC(N3CCc4ccccc4C3)=NC2=O)cc1	–	–	–	–	–	–	·
O=[N+]([O-])c1ccccc1Nc1c2ccccc2nc2ccccc12	–	–	–	–	–	–	·
O=C(CN1C(=O)S/C(=C\C=C\c2ccccc2)C1=O)Nc1ccccc1C(=O)O	–	–	35.4	–	–	60.2	10.3
Clc1ncnc2scc(C3COc4ccccc4O3)c12 (configuration not stated)	–	–	–	–	–	66.6	20.3
N=c1c2c(ncn1Cc1ccco1)Oc1ccc3ccccc3c1C2c1ccccc1 (configuration not stated)	–	–	–	–	–	30.1	32.8
COc1ccc2c(c1)/C(=C/c1cnc[nH]1)C(=O)N2	–	–	–	–	–	–	·
O=NN(C(=O)NC1CCC(C(=O)O)CC1)C1CCC(C(=O)O)CC1 (configuration not stated)	–	·	·	·	·	·	·
CCOC(=O)C1=C(C)NC2(O)c3ccccc3C(=O)C12O (configuration not stated)	–	–	–	–	–	32.9	27.7
Cc1c(C)n(O)c2ccc3nonc3c12	–	–	–	–	–	55.6	23.7
CCCc1[nH]nc2c1C(c1cn[nH]c1-c1ccc(F)cc1)C(C#N)=C(N)O2 (configuration not stated)	–	–	–	–	–	81.2	7.06
COc1ccc(-c2[nH]nc3c2C(c2ccccc2OC(=O)N2CCOCC2)C(C#N)=C(N)O3)cc1 (configuration not stated)	–	–	–	–	–	70.7	21.1
N#CC1=C(N)Oc2n[nH]c(-c3ccc(F)cc3)c2C1c1cccc(OC(=O)N2CCOCC2)c1 (configuration not stated)	–	–	–	–	–	79.9	11.2
COc1ccc(NS(=O)(=O)c2cc(C(=O)N3CCN(C/C=C/c4ccccc4)CC3)ccc2C)cc1	–	–	–	–	–	–	·
CCc1nc2c(OCC(N)=O)cccn2c1N(C)C(=O)c1cccs1	–	–	–	·	·	·	·
Cc1ccc(CNC(=O)c2ccc(N(C)S(=O)(=O)c3ccccc3)cc2)cc1	–	–	–	–	–	37.4	–
OCC(O)C(O)C(O)c1cnn(-c2ccccc2)n1 (configuration not stated)	–	·	–	·	·	·	·
SMILES	FBA Mtb inh	BH1578 lux ind	GDH-TPI inh	Mtb UGM inh	Rv3671c protease	RecA splice inh	GFP chromo cs
CC1=NN(c2ccccc2)C(=O)C1/C=C1\C(=O)NC(=O)N(c2ccc(C)c(C)c2)C1=O (configuration not stated)	–	–	–	–	–	41.0	15.6
COC(=O)[C@H]1C[C@H](OC(=O)NC2CCCC2)[C@@]2(O)CN(S(=O)(=O)c3ccc(C)cc3)CC2[C@H]1C(=O)OC (some centres not stated)	–	–	–	·	·	·	·
CCN(Cc1cc(=O)oc2cc(C)ccc12)c1ccccc1	–	–	–	–	·	–	·
COc1ccccc1C(=O)NCCC(=O)NCc1cccnc1	–	–	–	–	–	·	·
Cc1cc(OCC(=O)Nc2ccccn2)c2c(C)cc(=O)oc2c1	–	–	–	–	–	–	·
CC(NCC(=O)Nc1ccccc1C(=O)NC1CC1)c1ccco1 (configuration not stated)	–	–	–	·	·	·	·
COc1ccc(C)cc1-n1c(SCC(=O)N2CCOCC2)nc2ccccc2c1=O	–	–	–	·	·	·	·
Cc1cc(C)cc(CC(Cc2nc3ccccc3[nH]2)c2nc3ccccc3[nH]2)c1 (configuration not stated)	–	–	–	–	–	35.7	–
CCN(CC)c1ccc2cc(C#N)c(=O)oc2c1	–	–	–	–	–	–	·
CCCc1[nH]nc2c1C(c1ccccc1OC)C(C#N)=C(N)O2 (configuration not stated)	–	–	–	–	–	61.5	20.3
O=C(Cc1cc(=O)[nH][nH]1)N/N=C/C=C/c1ccccc1	–	·	–	–	–	84.6	18.3
COc1ccc(NC(=O)c2ccc(NC(=O)COC(=O)CC(NC(=O)c3ccccc3Cl)c3ccccc3)cc2)cc1 (configuration not stated)	–	–	–	·	–	–	·
O=[N+]([O-])c1ccc(N2CCCC(C(F)(F)F)C2)c2ccncc12 (configuration not stated)	–	–	–	–	–	32.9	–
CC(C(=O)NC1CCCCC1)N1CCN(C)CC1 (configuration not stated)	–	–	–	–	–	–	·
N#CC1=C(N)Oc2n[nH]c(-c3ccccc3)c2C1c1cccc(OC(=O)N2CCOCC2)c1 (configuration not stated)	–	–	–	–	–	67.6	10.1
CC1(C(=O)NCc2cccc3ccccc23)CCN1Cc1cc2ccccc2o1 (configuration not stated)	–	–	–	·	·	·	·
Oc1[nH]c2ccc(Br)cc2c1N=NC(=S)N1CCOCC1	–	–	–	–	–	47.1	–
Oc1[nH]c2ccccc2c1N=NC(=S)N1CCOCC1	–	–	–	–	–	66.8	–

From PubChem
